This is a sample that favours compounds with a hit; in the whole collection about 6% have one here.
D1 antag: human D1 dopamine receptor antagonism; HEK293 TREx D1 cells, calcium flux, dopamine EC80; hits give low values; 360,000 tested, 3.2% active; activity change, negative = inhibition, % at 10 µM; P21728; AID 504652; in the data active = activity change below about -30%; also: % is scaled to controls: 0 for no effect and ±100 for the full control effect
Target sequence (P21728 whole entry, looked up): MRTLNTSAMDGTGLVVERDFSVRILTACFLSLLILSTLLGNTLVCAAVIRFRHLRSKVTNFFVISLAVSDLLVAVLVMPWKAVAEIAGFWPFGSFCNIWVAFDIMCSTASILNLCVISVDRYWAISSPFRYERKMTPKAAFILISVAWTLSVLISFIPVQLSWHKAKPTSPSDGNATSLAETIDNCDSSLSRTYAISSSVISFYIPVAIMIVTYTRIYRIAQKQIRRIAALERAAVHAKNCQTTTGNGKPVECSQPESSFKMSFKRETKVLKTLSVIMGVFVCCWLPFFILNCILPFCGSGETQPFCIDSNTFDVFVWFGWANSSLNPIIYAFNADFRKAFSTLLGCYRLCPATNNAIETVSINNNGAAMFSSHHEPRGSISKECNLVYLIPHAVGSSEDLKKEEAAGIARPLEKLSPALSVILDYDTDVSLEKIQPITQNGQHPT
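HEK293 T-REx cells expressing inducible, force-coupled D1 receptor; no-wash Ca dye, 30–90 min RT. Cmpd → 180 s read at 1 Hz → EC80 DA → 180 s read.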
D1 agonist: human D1 receptor agonism. 360,000 tested, 1% active. activation, % at 2 µM. AID 504660. HEK293 T-REx D1 cells, calcium flux, agonist mode; in the data active = activation above about 30%; also: 0% is about no effect
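Tetracycline-induced HEK293 TREx D1 cells, force-coupled to calcium signalling, were dye-loaded with a no-wash calcium kit. Compound was pin-added after a 10 s baseline. Fluorescence was read kinetically at 1 cycle/s for 180 s, with calcium rises flagged as agonism.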
D1 potentiator: enhances dopamine response at the human D1 receptor | P21728 | HEK293 TREx D1 cells, calcium flux, dopamine EC20 potentiation | potentiation, % at 10 µM | 360,000 tested, 0.036% active | AID 504651; in the data active = potentiation above about 30%; also: 0% is about no effect
DRD3 agonist: agonists of human D3 dopamine receptor; P35462; D3R DiscoveRx beta-arrestin cells, luminescence, 90 min; max activation, %; 410,000 tested, 0.58% active; in the data active = max activation above about 30%; also: 0% is about no effect
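Cells at 1500/well, incubated overnight, then treated with pinned compounds (dopamine as control) for 90 min at 37 degrees C. DiscoveRx reagent added for 30 - 60 minutes at room temperature; luminescence read.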
DRD3 antagonist: blocks the human D3 dopamine receptor. P35462. max response, negative = inhibition, %. D3R cells, DiscoveRx beta-arrestin luminescence, antagonist mode; hits give low values. AID 652054. 360,000 tested, 2.5% active; in the data active = max response below about -50%; also: % is scaled to controls: 0 for no effect and ±100 for the full control effect
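Cells expressing the human receptor were seeded at 1500 cells/well, incubated overnight at 37 degrees C in 5% CO2, then exposed to library compounds with dopamine controls for 90 minutes at 37 degrees C before luminescent detection.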
An asterisk follows results filed as active; u = inconclusive; x = no result shown; ! = a repeat was not active.

SMILES	D1 antag	D1 agonist	D1 potentiator	DRD3 agonist	DRD3 antagonist
COc1ccc(N2CCN(Cc3cc4c(cc3Br)OCCO4)CC2)cc1	-5	8	x	-23	-13
CC(C)[C@H](NC(=O)OC(C)(C)C)c1nnc(S(=O)(=O)Cc2c(F)cccc2Cl)o1	-16	3	-1	-20	u
O=C(NCCNc1ccnc2cc(Cl)ccc12)c1ccccc1F	-28	5	-5	-13	-29
CN(C)CCNC(=O)c1ccc2c(c1)NC(=O)C(CS(=O)(=O)Cc1cccc(Br)c1)N2 (centres undefined)	1	-2	0	-9	x
COc1ccc(CNC(=O)CCCn2c(=O)c3cccn3c3ccc(F)cc32)cc1OC	6	2	-3	5	x
Cc1cc(C=C2C(=O)c3ccccc3C2=O)c(C)n1-c1ccccc1	-1	33*	-3	4	-11
CCN(CC)C(=O)c1sc2c(c1C)c(=O)n(Cc1ccccc1)c(=O)n2Cc1ccccc1C	-8	0	0	-9	x
COc1cccc(OC)c1OCCN1CCC(C(=O)NC(c2ccccc2)c2ncccc2C)CC1 (centres undefined)	x	x	x	-18	u
COn1c(-c2ccccc2)nc2ccc(Cl)cc21	-65*	3	-7	23	31
COc1ccccc1-n1nnnc1SCC(=O)NC1CC1	2	1	4	-10	-6
O=C(CCC(=O)N1CCOc2ccccc21)NCCCN1CCN(Cc2ccccc2)CC1	-38*	4	-15	-10	u
Cn1c(COc2ccccc2)nnc1SCCSc1nnc(COc2ccccc2)n1C	-6	5	0	-1	11
O=S(=O)(/C(=C/c1ccc(C(F)(F)F)cc1)c1nc2ccccc2[nH]1)c1ccccc1	4	1	-4	-29	-77*
Cc1ccc(-n2ncc(Br)c(Br)c2=O)cc1	x	1	7	-25	-76*
O=C(CCc1ccccc1)N(Cc1cccnc1)c1nc2c(F)cc(F)cc2s1	x	15	-2	-3	x
O=C(NC1CCCCC1)c1cccc(OCc2ccccc2)c1	-27	37*	-2	-7	-8
O=C(NCc1ccc(Cl)nc1)c1ccc2sc([C@@H]3O[C@H](CO)[C@H](O)[C@H](O)[C@H]3O)nc2c1	x	x	x	-5	-6
O=C(/C=C/c1ccccc1)NC1CC2CCCC(C1)N2Cc1ccccc1 (centres undefined)	-96*	2	-10	x	x
Cc1ccc(-c2ccc(S(=O)(=O)NCC3CCCO3)cc2)cc1 (centres undefined)	-32*	8	-6	2	15
CCCc1nc2ccc(Br)cn2c1Cc1ccccc1OC	x	x	x	78*	-19
CCOc1ccc(N2C(=O)CC(NC3CCN(C(=O)c4cccs4)CC3)C2=O)cc1 (centres undefined)	29	79*	-4	0	18
COC(=O)c1ccc(NC(=O)CN(c2cccc(C(F)(F)F)c2)S(C)(=O)=O)cc1	10	2	-5	-12	x
O=C(Cc1ccccc1)Nc1c(C(=O)Nc2ccccc2F)oc2ccccc12	0	2	0	4	x
CSc1ncc(C(=O)Nc2c(C)cccc2C)c(-c2ccccc2)n1	-1	5	-3	-2	x
COc1cccc(/C=C/C(=O)c2c(O)cc(C)oc2=O)c1O	1	3	-6	1	-74*
SMILES	D1 antag	D1 agonist	D1 potentiator	DRD3 agonist	DRD3 antagonist
Cc1ccccc1CS(=O)(=O)c1ncc(Cl)c(C(=O)Nc2ccc(F)cc2)n1	-2	3	-7	-2	-84*
Cc1cc(C)n(-c2nnc(N3CCN(c4ccc(F)cc4)CC3)nn2)n1	-42*	3	1	-16	-17
COc1ccc(N2CC(NC(=O)COc3ccc(F)cc3)CC2=O)cc1OC (centres undefined)	x	86*	3	-2	x
O=C(CSCc1cnn(-c2ccccc2)c1-n1cccc1)NCc1ccc(F)cc1	-9	5	0	8	x
O=C(c1ccc2[nH]c(=O)c(=O)[nH]c2c1)N1CCc2ccccc2C1	18	0	10	8	3
COc1ccc(NC(=O)C(C)n2c(C)c3cnn(-c4ccccc4)c(=O)c3c2C)cc1Cl (centres undefined)	9	14	-2	-17	x
COc1ccc(CNC(=O)Cn2ccc3cc(S(=O)(=O)N4CCCCC4)ccc32)cc1OC	-5	2	-1	4	x
CC(C)(C)SCCNC(=O)c1ccc(CN2CCc3ccccc3C2)cc1	3	2	-2	-39	-74*
O=C(O)C(c1ccccc1)N1C(=O)/C(=C\c2ccc(O)c(O)c2)SC1=S (centres undefined)	-3	23	1	-2	u
O=C1CC(c2cc(F)cc(F)c2)c2cc3c(cc2N1)OCO3 (centres undefined)	-4	11	-3	17	x
COc1cccc(CNCc2cc(OC)cc(OC)c2)c1	-12	10	-8	-8	0
O=C(Oc1ccc(Cl)c2cccnc12)c1cccnc1	-22	0	3	-7	-70*
CCOC(=O)N1CCN(c2cc(C)c(C(C)=O)cc2F)CC1	-42*	10	-4	7	19
CCc1ccc(NC(=O)Cn2ccn(-c3ccc(C)c(C)c3)c(=O)c2=O)cc1	-11	10	-4	-3	x
COc1ccc(C(=O)c2sc(Nc3cccc(OC)c3)c(C(=O)Nc3cccc(C)c3C)c2N)cc1	-51*	71*	7	-6	-18
Cc1ccccc1CNCCCSc1nnnn1-c1ccccc1	4	36*	-1	-25	x
Cc1ccc(Nc2cc(C)nc(-n3nc(C)cc3C)n2)cc1	5	0	-1	-10	x
O=C1c2cccnc2C(=O)N1Cc1ccc2c(c1)OCO2	2	2	4	41*	22
C=C1C(=O)OC2C1CCC(C)=C1C(=O)C3OC3(C)C12 (centres undefined)	x	x	x	-58	-129*
COc1cc(/C=C2\SC(=S)N(CC(=O)NC(C)(C)C)C2=O)cc(OC)c1OC	-61*	11	-10	-1	2
CC(N=Cc1cc([N+](=O)[O-])ccc1O)c1ccccc1 (centres undefined)	1	9	-3	-4	-52*
CCOC(=O)c1sc2ncn(CC(=O)Nc3cc(C)cc(C)c3)c(=O)c2c1C	3	2	2	9	x
COc1cc(Cl)cc(/C=C/c2ccc3ccccc3n2)c1OC(C)=O	-1	3	-1	12	28
Cc1ccc2nc(Cl)c(-c3ccccc3)cc2c1	x	x	x	18	2

Source: PubChem BioAssay
